Reference: PubChem BioAssay
The source made the active and inactive calls.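 The calls were made as follows: active = mean inhibition above 46.5%, the solvent-only control mean plus 3 SD; inactive = the rest.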

The compounds below were run against Nuclear receptor coactivator 2 (Homo sapiens) (UniProt Q15596) (assay: SRC2 coactivator transcriptional activity inhibitors, confirmation, cell-based, luminescence, HEK293, triplicate (AID 652008;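 also: 0% = DMSO-treated cells and 100% = Gossypol at 36 µM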)). Conditions: HEK293 GAL4-SRC2 luciferase reporter, at 8.9 µM, hits give high values.
Nuclear receptor coactivator 2 (Homo sapiens), sequence (Q15596 whole entry, looked up, the tested form may be a part): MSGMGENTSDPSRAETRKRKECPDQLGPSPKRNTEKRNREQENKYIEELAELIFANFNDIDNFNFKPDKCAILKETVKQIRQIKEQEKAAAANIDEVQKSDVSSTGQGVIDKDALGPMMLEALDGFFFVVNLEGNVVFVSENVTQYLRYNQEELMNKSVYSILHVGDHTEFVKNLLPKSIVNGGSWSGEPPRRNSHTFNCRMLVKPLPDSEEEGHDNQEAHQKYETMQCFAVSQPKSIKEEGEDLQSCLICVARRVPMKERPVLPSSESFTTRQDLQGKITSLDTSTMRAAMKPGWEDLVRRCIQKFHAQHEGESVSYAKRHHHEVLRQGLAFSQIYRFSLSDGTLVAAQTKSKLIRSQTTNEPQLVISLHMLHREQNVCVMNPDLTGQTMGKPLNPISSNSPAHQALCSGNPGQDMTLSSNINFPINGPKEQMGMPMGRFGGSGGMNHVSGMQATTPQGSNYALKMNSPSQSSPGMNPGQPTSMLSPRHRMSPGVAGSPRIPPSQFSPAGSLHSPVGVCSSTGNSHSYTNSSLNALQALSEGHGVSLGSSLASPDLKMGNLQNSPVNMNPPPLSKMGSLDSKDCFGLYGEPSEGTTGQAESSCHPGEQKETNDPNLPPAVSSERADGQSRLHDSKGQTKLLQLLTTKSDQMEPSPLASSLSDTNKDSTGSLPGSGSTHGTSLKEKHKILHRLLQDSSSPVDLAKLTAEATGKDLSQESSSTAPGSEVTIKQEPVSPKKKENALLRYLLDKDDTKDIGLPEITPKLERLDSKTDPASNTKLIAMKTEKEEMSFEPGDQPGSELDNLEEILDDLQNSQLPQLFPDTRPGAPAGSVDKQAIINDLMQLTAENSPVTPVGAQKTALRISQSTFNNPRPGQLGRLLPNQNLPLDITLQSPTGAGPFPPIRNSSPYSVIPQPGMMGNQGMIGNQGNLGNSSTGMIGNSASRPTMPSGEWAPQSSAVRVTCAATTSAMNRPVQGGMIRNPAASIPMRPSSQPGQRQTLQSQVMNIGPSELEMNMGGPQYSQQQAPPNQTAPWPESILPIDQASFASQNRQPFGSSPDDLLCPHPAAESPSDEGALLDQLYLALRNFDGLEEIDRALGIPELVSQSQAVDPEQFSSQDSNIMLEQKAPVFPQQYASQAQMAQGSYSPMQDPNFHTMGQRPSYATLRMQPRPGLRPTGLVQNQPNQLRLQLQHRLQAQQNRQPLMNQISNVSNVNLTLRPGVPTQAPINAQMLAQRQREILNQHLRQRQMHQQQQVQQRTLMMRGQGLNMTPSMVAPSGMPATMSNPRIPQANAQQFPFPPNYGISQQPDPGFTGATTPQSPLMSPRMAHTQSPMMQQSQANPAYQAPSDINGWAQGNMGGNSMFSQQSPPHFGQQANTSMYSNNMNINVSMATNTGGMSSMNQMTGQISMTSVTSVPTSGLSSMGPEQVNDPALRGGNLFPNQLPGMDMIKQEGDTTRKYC

inhibition, inactive:
CCN(CC)S(=O)(=O)c1cccc(C(=O)N/N=C(\C)c2ccc(O)cc2O)c1 31.6%
CC(=O)OCCN1c2ccccc2Sc2cnccc21 23.7%
Cc1cc(Sc2nnc(N)s2)c2ccccc2n1 32%
COCC1CCN(C(=O)c2cc(COc3cccc4cnccc34)on2)CC1 43.1%
CC(C)(C)C(=O)Nc1ccc(-c2cc3cc(Cl)ccc3o2)cc1 -30.7%
COc1cc(/C=C/C(=O)c2ccc(F)cc2)cc(OC)c1OC 28.1%
COc1ccc(-c2csc3ncnc(NCCN4CCOCC4)c23)cc1 41.1%
Cc1cccc(C)c1NS(=O)(=O)c1ccc(-c2cnc(C3CC3)o2)cc1 17.2%
CCN(CC)S(=O)(=O)c1ccc(N/N=C/c2cc(OC)ccc2O)nc1 19.9%
CCN(CC)c1ccc(-n2c(C)c(C(C)=O)c(C(C)=O)c2C)cc1 11.8%
Cc1nc([N+](=O)[O-])c(Sc2nc3ccccc3n2C)n1Cc1ccccc1 46.5%
COC(=O)c1c(C)n(-c2ccc(OC)cc2)c2ccc(O)cc12 28.1%
CCCCN(CC)Cc1ccc(CNC(=S)Nc2ccc(C)cc2Cl)o1 30.4%
Cc1ccc(-n2nc3c(=O)n(C(C)C(=O)NCCC4=CCCCC4)nc(C)c3c2C)cc1 (stereo not given) 29.1%
Cc1ccc(NC(=O)c2ccccc2NS(=O)(=O)c2ccc(F)cc2)cc1S(=O)(=O)N1CCCCC1 27.6%
CCC(=O)c1ccc(O)c(CC=C(C)C)c1 14.5%
O=C(c1ccc(S(=O)(=O)c2ccc(F)cc2)c([N+](=O)[O-])c1)N1CCCCCC1 29.9%
CCOc1cc(/C=C2\COc3ccccc3C2=O)ccc1OCC(=O)N(C)C 27.8%
O=C(NC(CSCc1ccccc1)C(=O)N/N=C/c1ccc(O)cc1O)c1ccc([N+](=O)[O-])cc1 (stereo not given) 8.58%
Cc1cccc(CN2CCN(C(=O)CCl)CC2)c1 33.5%
COc1ccc(COC(=O)C2=C(C)NC(=O)NC2c2ccc(OC)cc2)cc1 (stereo not given) 33%
O=S(=O)(/C(=C/c1ccc(C(F)(F)F)cc1)c1nc2ccccc2[nH]1)c1ccccc1 30.6%
CC(C)C(=O)NC(c1ccco1)c1ccc2cccnc2c1O (stereo not given) 8.96%

inhibition, active:
CCCCn1c(CCl)nc2cc(S(=O)(=O)N3CCOCC3)ccc21 64.1%
C=C(C(=O)c1ccccc1)C(C)C(=C)C(=O)c1ccccc1 51.8%
CC(=O)CSc1ccc(-c2nc3cc(C)c(C)cc3[nH]2)cn1 78.8%
O=C(NCCCn1ccnc1)c1ccc(N2CCCCCC2)c([N+](=O)[O-])c1 54.3%
COc1cc(/C=C/C(=O)c2ccc3c(c2)OCCO3)cc(Br)c1OCC(=O)N(C)C 50.3%
Cc1ccc(C(=O)NNC(=O)CCCN2C(=O)/C(=C/c3ccccc3Cl)SC2=S)cc1 60.2%
COc1ccc(N(C(=O)CCl)C(C(=O)NCCc2ccccc2)c2cccs2)cc1Cl (stereo not given) 64.9%
CCOc1ccc(C(=O)C(CCC(CN(C)C)C(=O)c2ccc(OCC)cc2)CN(C)C)cc1 (stereo not given) 54.2%
O=C(N[C@@H](Cc1ccccc1)C(=O)CCl)OCc1ccccc1 69.3%
CCc1ccc(-c2nc(CS(=O)CC(=O)NCc3ccco3)c(C)o2)cc1 (stereo not given) 56.7%
O=C(OCc1ccccc1)c1ccc(NCc2cc(O)ccc2O)cc1 90%
O=C(O)CCn1c(O)c(C=C2N=c3ccccc3=N2)sc1=S 72.1%
CC1CCN(c2ccc(-c3cccs3)nn2)CC1 47.3%
O=C(O)c1ccc(N/N=C/c2ccc3c(c2)OCO3)cc1 51.3%
Nc1ccc(-c2nc3ccc(C(=O)O)cc3s2)cc1 60.6%
Cc1ccc(-n2c(C)cc(C(=O)COc3cccnc3[N+](=O)[O-])c2C)cc1 64%
Cc1ccc2nc(NC(=O)CSCC(=O)OCC(=O)c3ccc(Br)cc3)sc2c1 89.2%
